# Laboratory results taken from PubChem BioAssay AID430 (Sanford-Burnham Center for Chemical Genomics, 2006).
# Several values for one entry are separate records, joined by “and”; a condition that tells them apart may be missing. Equal values may be shown once. Out of some 63,000 compounds screened, about 1,100 (1.7%) were called active. Rule as the data show it: active = cytotoxicity above about 50%; inactive = the rest. The list comes from a sample in which actives are over-represented; it also holds similar structures and randomly drawn compounds. Measured potencies and affinities stand elsewhere. A structure can be active in one record and inactive in another.
# Test: cytotoxicity in HPDE-C7 cells, cell-based, fluorescence, HTS (AID 430);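 also: cells exposed to compound for 48 hours before viability readout; 0% = vehicle and 100% = reference cytotoxic drug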
# Conditions: HPDE-C7 pancreatic duct cells viability, at 10 µM, stronger effect = higher value
row,Structure (SMILES),cytotoxicity
1,COc1ccc2nc(NC(=O)CCc3nc(C4=CCN(C)CC4)no3)sc2c1,-12.4% (inactive)
2,c1ccc2c3c([nH]c2c1)CNCC3,-4.7% (inactive)
3,COCCOC(=O)c1c(N)n(Cc2ccco2)c2nc3ccccc3nc12,17.4% (inactive)
4,Cc1nc2ccccc2c(=O)n1-c1cccc(O)c1,3.6% (inactive)
5,C=Cn1ccnc1P(=S)(c1ccn(C)c1)c1nccn1C=C,7.8% (inactive)
6,COc1ccc(CC2c3cc(OC)c(OC)cc3CCN2C)cc1OC (stereo not drawn),3.5% (inactive)
7,O=C(Nc1cccnc1)c1c(O)c2c(n(Cc3ccccc3)c1=O)CCCC2,1% (inactive)
8,Cn1c2ccccc2c2c(C(=O)N3CCC4(CC3)OCCO4)cn(C3CCCCC3)c(=O)c21,-1.3% (inactive)
9,Nc1c(C(=O)NCc2ccco2)c2nc3ccccc3nc2n1Cc1ccc(F)cc1,80.9% (active)
10,CC(C)=CCC12CN3CCN(CC(C3)C1=O)C2,-7.6% (inactive)
11,Cc1cccc(N2CCc3c2nc2ccccc2c3N)c1,24.2% (inactive) and 50.1% (active)
12,COc1ccc2c(c1)CC1(CN2C)C(=O)NC(=O)N(c2ccc(C)cc2)C1=O (stereo not drawn),5.9% (inactive)
13,COCCOC(=O)c1c(N)n(Cc2ccc(OC)cc2)c2nc3ccccc3nc12,-32.4% (inactive)
14,COc1ccc(Cn2c(N)c(C(=O)NCc3ccco3)c3nc4ccccc4nc32)cc1,69.5% (active)
15,CCCCCn1c(N)c(C(=O)NCCN2CCOCC2)c2nc3ccccc3nc21,10.6% (inactive)
16,C=CCN1C(=O)C2(C(C(=O)OCC)=C(N)Oc3ccccc32)c2c1c1ccccc1oc2=O (stereo not drawn),5.2% (inactive)
17,c1ccc2c(c1)[nH]c1cnccc12,72.4% (active)
18,CCCCNC(=O)c1c(N)n(CCCOC)c2nc3ccccc3nc12,24.4% (inactive)
19,CNCC(O)c1ccc(O)cc1 (stereo not drawn),50.6% (active)
20,Cc1nc2ccc(Cl)cn2c1P(=S)(N1CCOCC1)N1CCOCC1,-4.2% (inactive)
21,CCOC(=O)c1cc2c(cn1)[nH]c1ccccc12,30.4% (inactive)

row,Structure (SMILES),cytotoxicity
1,Cc1nnc2ccc(N3CCN(C)CC3)nn12,-0.1% (inactive)
2,CCCCCn1c(=O)c(C(=O)NCc2ccccn2)c(O)c2ccccc21,2.6% (inactive)
3,O=C(Nc1ccncc1)c1c(O)c2ccccc2n(Cc2ccccc2)c1=O,-2.4% (inactive)
4,CCC(=NCc1ccc2c(c1)OCO2)c1c(O)n(C2CCCCC2)c(=O)[nH]c1=O,64.4% (active)
5,CCOc1ccccc1C1SCC(=O)Nc2c1c(=O)[nH]n2C(CC)CC (stereo not drawn),-4% (inactive)
6,COc1ccc(CCNC(=O)c2c(N)n(CCN3CCOCC3)c3nc4ccccc4nc23)cc1,62.9% (active)
7,Cc1cccc(-c2nc3ccccc3c(=O)n2-n2cccc2)c1,19.1% (inactive)
8,CCCCc1nc2ccccc2c(=O)n1-c1ccc(O)cc1,-5.1% (inactive)
9,CCCCn1c(N)c(C(=O)NCCN2CCOCC2)c2nc3ccccc3nc21,1.4% (inactive)
10,COc1ccc(Cn2c(N)c(C(=O)NCc3ccco3)c3nc4ccccc4nc32)cc1OC,2.8% (inactive)
11,COc1ccc(C2SCC(=O)Nc3c2c(=O)[nH]n3C2CCCCCC2)cc1 (stereo not drawn),90.9% (active)
12,Cc1ccc(-c2nc(CS(=O)CC(=O)N3CCC4(CC3)OCCO4)c(C)o2)cc1 (stereo not drawn),1.6% (inactive)
13,CCOc1ccc(C2SCC(=O)Nc3c2c(=O)[nH]n3C2CCCCCC2)cc1 (stereo not drawn),-18.2% (inactive)
14,CC(CCc1ccccc1)NC(C)C(O)c1ccc(O)cc1 (stereo not drawn),8.9% (inactive)
15,CCOC(=O)c1c(N)n(CCN2CCCCC2)c2nc3ccccc3nc12,9.2% (inactive)
16,Nc1c(C(=O)NCCN2CCOCC2)c2nc3ccccc3nc2n1Cc1ccco1,5.7% (inactive)
17,COc1cc(OC)cc(-n2nc(C(=O)N3CCC4(CC3)OCCO4)c3ccccc3c2=O)c1,-1.5% (inactive)
18,O=C1NC(=O)C2(Cc3c(nc4ccccn4c3=O)N3CCCCCC32)C(=O)N1Cc1ccccc1 (stereo not drawn),48.1% (inactive)
19,CCCCn1c(=O)c(C(=O)Nc2nc3ccccc3[nH]2)c(O)c2ccccc21,15.2% (inactive)
20,CCCCCCn1c(O)c(C=Nc2c(C)n(C)n(-c3ccccc3)c2=O)c(=O)[nH]c1=O,5.3% (inactive)
21,COc1ccc(C2SCC(=O)Nc3c2c(=O)[nH]n3C2CCCCC2)cc1 (stereo not drawn),-0.7% (inactive)

row,Structure (SMILES),cytotoxicity
1,CC1(C)C(C(=O)NCc2ccco2)C1(C)C,-21.5% (inactive)
2,CCCCn1c(=O)c(C(=O)Nc2ccccc2S(N)(=O)=O)c(O)c2ccccc21,-2.2% (inactive)
3,CCCCCn1c(=O)c(C(=O)Nc2ccncc2)c(O)c2ccccc21,68.6% (active)
4,CNCC(O)c1cccc(OC(=O)c2ccccc2C)c1 (stereo not drawn),-3.3% (inactive)
5,CCC(=NCc1cccnc1)c1c(O)n(C2CCCCC2)c(=O)[nH]c1=O,-32.8% (inactive)
6,CC12CCCCC1N(O)CN2O (stereo not drawn),-2.3% (inactive)
7,CC(=NCCCN1CCOCC1)c1c(O)[nH]c(=O)[nH]c1=O,3.3% (inactive)
8,OCCNc1c2c(nc3ccccc13)CCCC2,-2.4% (inactive)
9,CCCCCCn1c(N)c(C(=O)NCCN2CCOCC2)c2nc3ccccc3nc21,72.1% (active)
10,CCCCn1c(O)c(C(CC)=NCc2ccc3c(c2)OCO3)c(=O)[nH]c1=O,10% (inactive)
11,CCCCN1C(=O)NC(=O)C2(Cc3c(nc4c(C)cccn4c3=O)N3CCc4ccccc4C32)C1=O (stereo not drawn),13.9% (inactive)
12,Cn1c(O)c(/C=N/c2ccccn2)c(=O)n(C)c1=O,-18.2% (inactive)
13,CCCCCCn1c(=O)c(C(=O)Nc2c(C)n(C)n(-c3ccccc3)c2=O)c(O)c2ccccc21,51.8% (active)
14,O=c1cccc2n1CC1CC2CN(Cc2ccc3c(c2)OCO3)C1 (stereo not drawn),-17.1% (inactive)
15,CCCCCn1c(=O)c(C(=O)NCc2ccncc2)c(O)c2ccccc21,60.6% (active)
16,N#Cc1ccc(N2CCNCC2)c(F)c1,8.7% (inactive)
17,C=CCN1C(=O)CSc2ccc(C(=O)N3CCC4(CC3)OCCO4)cc21,-17.9% (inactive)
18,O=c1[nH]c(=O)n(CCc2ccc(F)cc2)c(O)c1C=NCCCn1ccnc1,-19.6% (inactive)
19,CCCCCCn1c(=O)c(C(=O)Nc2ccncc2)c(O)c2ccccc21,37.2% (inactive)
20,CCCCn1c(=O)c(C(=O)Nc2cnccn2)c(O)c2ccccc21,60.1% (active)
21,NCCCP(=O)(O)CCc1ccccc1,-5.8% (inactive)
